# TSHR antag = Antagonists of the Thyroid Stimulating Hormone Receptor: HTS campaign. activity change, negative = inhibition, % at 11.5 µM. TSHR-expressing cells, TSH-stimulated cAMP HTRF, 2 h; stronger effect = lower value. 0.2% of 330,000 active. Thyrotropin receptor (Homo sapiens), P16473;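 active means activity change below a set negative limit, meaning inhibition stronger than a set level, cut at about -70% in these data; inconclusive means activity change between two set negative limits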
# Target sequence (P16473 whole entry, looked up): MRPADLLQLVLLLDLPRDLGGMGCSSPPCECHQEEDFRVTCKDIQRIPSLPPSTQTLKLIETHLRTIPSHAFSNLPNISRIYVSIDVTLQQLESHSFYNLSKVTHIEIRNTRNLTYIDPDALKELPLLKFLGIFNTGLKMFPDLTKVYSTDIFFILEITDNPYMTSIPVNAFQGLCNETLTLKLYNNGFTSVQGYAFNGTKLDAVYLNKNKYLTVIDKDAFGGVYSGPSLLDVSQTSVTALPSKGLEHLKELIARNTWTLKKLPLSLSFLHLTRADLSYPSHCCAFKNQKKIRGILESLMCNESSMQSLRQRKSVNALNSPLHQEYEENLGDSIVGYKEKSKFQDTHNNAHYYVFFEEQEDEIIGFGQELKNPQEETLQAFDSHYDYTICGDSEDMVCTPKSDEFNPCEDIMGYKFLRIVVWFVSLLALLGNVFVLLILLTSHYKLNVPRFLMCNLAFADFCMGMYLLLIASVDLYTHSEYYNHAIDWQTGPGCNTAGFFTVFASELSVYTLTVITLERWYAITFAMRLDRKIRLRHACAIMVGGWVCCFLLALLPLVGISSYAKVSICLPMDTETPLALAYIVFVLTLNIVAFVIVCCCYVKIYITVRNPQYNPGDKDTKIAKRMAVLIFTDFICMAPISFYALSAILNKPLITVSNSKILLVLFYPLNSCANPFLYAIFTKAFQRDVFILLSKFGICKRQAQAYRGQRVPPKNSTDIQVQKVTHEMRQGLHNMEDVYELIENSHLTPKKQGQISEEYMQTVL
#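 Cell-based HTRF cAMP assay; TSHR cells + compound, TSH EC80 (4nM final), 2 h, 37 deg C. Lysis with anti-cAMP cryptate and cAMP-d2, 30 min RT, read 665/620 nm.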
# RORgamma inh = qHTS for inhibitors of ROR gamma transcriptional activity; Drosophila S2 Gal4-RORgamma UAS-luciferase reporter, 20 h; Nuclear receptor ROR-gamma (Mus musculus), P51450; Potency, µM (doses to about 53.6 µM), for inactives: top-dose activity change, negative = inhibition, most hits filed as inhibitors; 5.4% of 310,000 active; further: potency means the concentration at half of the fitted maximal effect; nearly all actives have a fitted effect of over 60% in size
#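 Stable Schneider cell line, Gal4 DNA-binding domain fused to ROR gamma, UAS-luciferase. Cmpd 1 hr RT → CuSO4 700 uM final → 20 hr RT → luciferase reagent 10 min → luminescence.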
# FBPA coupling cs = qHTS Assay for Inhibitors of Fructose-1,6-bisphosphate Aldolase from Giardia Lamblia: Coupling assay counterscreen | coupling enzyme system counterscreen, AmpLite Red fluorescence | activity change, negative = inhibition, % at 58.2 µM, hits read low | 0.67% of 290,000 active | AID 2472, 2010; in the data active means activity change below about -30%
#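 Counterscreen lacking aldolase: glyceraldehyde-3-phosphate coupling-enzyme reagent preincubated 10 min at RT with compound (at 57.5 uM final), then substrate/coupling system with AmpLite Red added; fluorescence read at 525/598 nm after 20 min RT.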
# ELG1 DNA repair = qHTS screen for small molecules that inhibit ELG1-dependent DNA repair in human embryonic kidney (HEK293T) cells expressing luciferase-tagged ELG1; Potency, µM (top dose mostly 46.1 µM), without a hit: at the highest dose activity change, negative = inhibition, usual class: inhibitors; HEK293T ELG1-luciferase reporter, luminescence, 16 h; DNA damage induced by 5-fluorouridine; 2.3% of 330,000 active; further: potency means the concentration at half of the fitted maximal effect; nearly all actives have a fitted effect of over 55% in size
#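 5-Fluorouridine DNA damage + compound/DMSO, 2,000 cells/well, 16 h, 37 °C/5% CO2. ONE-Glo, 30 min RT, luminescence. Readout = decrease in reporter signal.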
# VP16 counter = VP16 counterscreen qHTS for inhibitors of ROR gamma transcriptional activity | Drosophila S2 Gal4-VP16 UAS-luciferase, luminescence, 20 h | Potency, µM (titrated, usually from 53.6 µM), for the others: at the highest dose activity, negative = inhibition, most hits filed as inhibitors | 3.5% of 310,000 active | AID 2546, 2010;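 further: Gal4-VP16 expression switched on by copper sulfate through the metallothionein promoter; potency means the concentration at half of the fitted maximal effect; nearly all actives have a fitted effect of over 50% in size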
# ELG1 FLuc counter = qHTS screen for small molecules that inhibit ELG1-dependent DNA repair: Hit Confirmation in Cell-Based Luciferin Assay | shares compounds with ELG1 DNA repair | cell-free firefly luciferase luminescence counter-screen, ViewLux | Potency, µM (top dose mostly 46.1 µM), without a hit: top-dose activity change, negative = inhibition, usual class: inhibitors | 3% of 350 active | AID 624247, 2012; further: potency means the concentration at half of the fitted maximal effect
# ELG1-Luc inh = HTS assay for small molecules that inhibit ELG1-dependent DNA repair in human embryonic kidney (HEK293T) cells expressing luciferase-tagged ELG1: Hit Confirmation | shares compounds with ELG1 DNA repair | HEK293T ELG1-luciferase levels, luminescence; cells co-treated with 5-fluorouridine | Potency, µM (titrated, usually from 46.1 µM), for inactives: at the top dose activity change, negative = inhibition, usual class: inhibitors | 68% of 670 active; further: potency means the concentration at half of the fitted maximal effect; nearly all actives have a fitted effect of over 55% in size
# ELG1-Luc MMS = MMS-stimulated human ELG1 repair inhibition, confirmed | shares compounds with ELG1 DNA repair | HEK293T luciferase-tagged ELG1 level, MMS stimulated | Potency, µM (doses to about 46.1 µM), for the others: top-dose activity change, negative = inhibition, hits mostly inhibitors | 53% of 670 active; further: potency means the concentration at half of the fitted maximal effect; nearly all actives have a fitted effect of over 60% in size
# ELG1 5FU viab = qHTS screen for small molecules that inhibit ELG1-dependent DNA repair: Hit Confirmation with 5FU Viability | 670 tested, under 10 active | Potency, µM (series often up to 46.1 µM), for inactives: at the top dose activity change, negative = viability loss, hits mostly cytotoxic | cell viability with 5-FU, ELG1-dependent repair | shares compounds with ELG1 DNA repair | AID 624250, 2012;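 further: ELG1-luc HEK293T cells cotreated with 5-fluorouridine at 10 µM final; potency means the concentration at half of the fitted maximal effect; viability measured 16 h after compound addition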
# ELG1 MMS viab = qHTS screen for small molecules that inhibit ELG1-dependent DNA repair: Hit Confirmation with MMS Viability; shares compounds with ELG1 DNA repair; Cell viability with MMS, ELG1-dependent DNA repair; Potency, µM (titrated, usually from 46.1 µM), without a hit: top-dose activity change, negative = viability loss, most hits filed as cytotoxic; 33% of 670 active;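 further: ELG1-luc HEK293T cells co-treated with 10 µM MMS; potency means the concentration at half of the fitted maximal effect; viability read 16 h after compound addition; nearly all actives have a fitted effect of over 60% in size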
# ELG1 unstim viab = qHTS screen for small molecules that inhibit ELG1-dependent DNA repair: Hit Confirmation with Unstimulated Viability Assay | AID 624252, 2012 | cell viability counter-screen, unstimulated, luminescence | shares compounds with ELG1 DNA repair | Potency, µM (series often up to 45.9 µM), inactives show at the highest dose activity change, negative = loss of viability, usual class: cytotoxic | 8% of 900 active;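 further: potency means the concentration at half of the fitted maximal effect; compound exposure lasted 16 hours before reading; nearly all actives have a fitted effect of over 55% in size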
# FLuc biochem = qHTS screen for small molecules that inhibit ELG1-dependent DNA repair: Hit Confirmation in Biochemical Luciferin Assay | shares compounds with ELG1 DNA repair | purified firefly luciferase, luminescence counter-screen | Potency, µM (titrated, usually from 57.5 µM), inactives show top-dose activity, negative = inhibition, hits mostly inhibitors | 10% of 350 active; further: potency means the concentration at half of the fitted maximal effect
# An asterisk follows results filed as active; u = inconclusive; x = no result given; [ ] = remark or other dose. This is a sample that favours compounds with a hit; in the whole collection about 8% have one here. Unless noted, the call rests on the fitted dose curve; in most records, active means well fitted curve in the direction sought with a large enough effect; inconclusive means small, poorly fitted or top-dose-only effect, or another doubt; inactive means no such curve, though single readings can be large; an effect the other way counts as inactive or inconclusive. On the % scale 0 is the no-effect control and ±100 the full control effect.
SMILES,TSHR antag,RORgamma inh,FBPA coupling cs,ELG1 DNA repair,VP16 counter,ELG1-Luc inh,ELG1-Luc MMS,ELG1 5FU viab,ELG1 MMS viab,ELG1 unstim viab,others
COc1ccc(-c2cc(C(F)(F)F)n3ncc(C(=O)NCC4CCCO4)c3n2)cc1 (stereo unspecified),-7.1,6.2%[0.365 µM],2.9,u,x,x,x,x,x,x,
CCOC(=O)C1=C(C2=CCCCC2)c2ccc(OC)cc2N(S(=O)(=O)C(F)(F)F)C1C(=O)OCC (stereo unspecified),33.9,x,x,-20.1%,x,x,x,x,x,x,
COCCCNc1nc(N)c([N+](=O)[O-])c(Nc2cc(OC)ccc2OC)n1,-5.5,-9.4%,1.3,1.83µM*,-6.3%,1.12µM*,u,u,-1.8%,-6.6%,
COc1ccc(N2CCCn3c2nc2c3c(=O)n(CCc3ccccc3)c(=O)n2C)cc1,13.5,-18.7%,-1.0,4.11µM*,-10.4%,17.7µM*,15.8µM*,u,-6.1%,-19.8%,
O=C(CSc1nc2ccc(NC(=O)CSc3nnnn3Cc3ccccc3)cc2s1)Nc1ccccc1,-15.5,-3.9%,-3.0,4.61µM*,-5.1%,u,7.91µM*,-1.9%,12.5µM*,u,
Cc1cc(O)cc(O)c1C(=O)OC1(C)C(=O)C=C2C=C(/C=C/CO)OC=C2C1=O (stereo unspecified),x,-18.0%,1.0,x,-11.7%,x,x,x,x,x,
CCOC(=O)C1C(C(=O)OC)=C(c2ccc(OC)cc2)c2ccc(OC)cc2N1S(=O)(=O)C(F)(F)F (stereo unspecified),-7.8,-0.1%[40.7 µM],1.8,4.11µM*,-9.5%[40.7 µM],5.6µM*,u,u,-8.1%,-17.2%,
Nc1cccc(CP(=O)(c2ccccc2)c2ccccc2)c1,2.6,x,x,u,x,x,x,x,x,x,
Cc1ccc(C(=O)c2c3ccccc3[n+]([O-])n2CCC(N)=O)cc1,-0.4,21.0%,1.6,21.0%,-1.7%,x,x,x,x,x,
Cc1cc(N/N=C/c2ccccc2)nc(N2CCOCC2)n1,10.9,38.4%,-0.5,0.0%,-13.1%,x,x,x,x,x,
Cc1c(OCc2ccc([N+](=O)[O-])cc2)ccc2c3c(c(=O)oc12)CCC3,3.3,u,4.6,u,u,x,x,x,x,0.5%,
C[C@@H]1CC2[C@@H]3CCC4=CC(=O)C=C[C@]4(C)[C@@]3(F)[C@@H](O)C[C@]2(C)[C@@]1(O)C(=O)NCCCCCCOC[C@H]1O[C@@H](n2cnc3cc(Cl)c(Cl)cc32)[C@@H]2OC(C)(C)O[C@@H]21 (stereo partly specified),x,x,x,x,x,x,x,x,x,-21.5%[92.2 µM],ELG1 FLuc counter=20.8%[92.2 µM];FLuc biochem=-5.7%[115 µM]
Fc1ccccc1CNc1ncnc2sccc12,-33.0,u,-2.0,2.91µM*,u,u,4.45µM*,-2.7%,3.15µM*,u,
CCn1c(COc2ccc(OC)cc2)nnc1SCc1nc2ccccc2c(=O)[nH]1,-2.6,13.0%,3.7,2.0%,-7.6%,x,x,x,x,x,
CC1(C)Cc2c(C#N)c(SCCOc3ccccc3)nc(N3CCOCC3)c2CO1,-7.3,-5.3%,-0.6,2.51µM*,-17.7%,3.53µM*,u,u,-9.4%,u,
O=C(c1ccc(-c2cc3ccccc3oc2=O)cc1)N1CCN(c2ccc(Cl)cc2[N+](=O)[O-])CC1,6.2,75.5%,-1.4,4.61µM*,-11.1%,4.99µM*,-7.0%,u,u,u,
Cc1noc(/C=C/c2ccco2)c1S(=O)(=O)N1CCC(C(=O)N(C)Cc2ccccc2)CC1,-3.2,-11.9%,-0.5,4.61µM*,-6.4%,3.15µM*,29.4%,u,-0.8%,-10.8%,
O=C(Nc1ccc(S(=O)(=O)N2CCOCC2)cc1)c1ccc([N+](=O)[O-])s1,-11.2,x,x,2.59µM*,x,1.99µM*,3.53µM*,u,4.45µM*,u,
CCCCc1ccc(NC(=O)c2ccc(N(C)S(C)(=O)=O)cc2)cc1,-17.4,3.2%,0.4,1.46µM*,-2.6%,u,0.445µM*,-9.9%,0.628µM*,u,
COC(=O)c1[nH]c2ccc(C)cc2c1NC(=O)C(C)N1CCN(C2CCCCC2)CC1 (stereo unspecified),-3.5,-21.5%,0.5,-15.4%,-3.0%,1.12µM*,u,8.0%,7.7%,u,ELG1 FLuc counter=-5.8%;FLuc biochem=5.1%
CCc1nc(CN2CCN(c3ccc(C(F)(F)F)cn3)CC2)c(C)[nH]1,6.7,2.9%,3.2,u,-4.5%,u,3.15µM*,-3.5%,4.45µM*,u,
O=Cc1cn(CC(=O)Nc2ccc(F)cc2)c2ccccc12,-15.1,u,-1.3,3.66µM*,-21.8%,-3.8%,3.15µM*,-3.4%,14.1µM*,-2.6%,
CC(C)(C)OC(=O)NCCCC[C@H](NC(=O)c1[nH]cnc1C(=O)Nc1ccc(Cl)cc1)C(=O)OC(C)(C)C,-1.3,u,-3.6,u,u,x,x,x,x,x,
CCCOc1ccccc1Cn1c(=O)oc2ccccc21,-13.0,-16.6%,-0.2,22.0%,-10.3%,x,x,x,x,x,
Cc1cc(NC(=O)c2cnn3c(C(F)F)cc(C4CC4)nc23)no1,0.3,-37.3%,4.4,-10.5%,-9.0%,u,-2.8%,-1.4%,-5.8%,-12.2%,ELG1 FLuc counter=0.8%;FLuc biochem=-5.3%

# Screening data from PubChem.
